PubChem BioAssay
The source made the active and inactive calls. Unless noted, the rule behind the calls is not given here.

What was measured:
[1] = compounds binding Alexa647 anti-His antibody – biochemical, small-molecule microarray, 635 nm fluorescence, artefact control for SMM control protein annotation, primary screen (AID 1128); conditions: higher = more signal;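 note: score merges feature fluorescence with signal-to-noise for each printed compound spot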
[2] = system: Human papillomavirus type 1a E7 protein (residues 1-88); test: HPV1a E7 small-molecule binders, primary screen, biochemical, small-molecule microarray, residues 1-88, 635 nm (AID 1129); conditions: small-molecule microarray binding, fluorescence 635 nm; higher = more signal
[3] = biological target: Focal adhesion kinase 1 (Homo sapiens) (UniProt Q05397); test: PTK2 protein binding on printed compound slides – biochemical, small-molecule microarray, 635/667 nm fluorescence, BSA, DTT, primary screen (AID 1130); conditions: 635 nm fluorescence, higher = more signal;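 note: composite of spot emission at 667 nm and signal to noise over triplicate slides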
Chain of Focal adhesion kinase 1 (Homo sapiens) (Q05397 whole entry, looked up): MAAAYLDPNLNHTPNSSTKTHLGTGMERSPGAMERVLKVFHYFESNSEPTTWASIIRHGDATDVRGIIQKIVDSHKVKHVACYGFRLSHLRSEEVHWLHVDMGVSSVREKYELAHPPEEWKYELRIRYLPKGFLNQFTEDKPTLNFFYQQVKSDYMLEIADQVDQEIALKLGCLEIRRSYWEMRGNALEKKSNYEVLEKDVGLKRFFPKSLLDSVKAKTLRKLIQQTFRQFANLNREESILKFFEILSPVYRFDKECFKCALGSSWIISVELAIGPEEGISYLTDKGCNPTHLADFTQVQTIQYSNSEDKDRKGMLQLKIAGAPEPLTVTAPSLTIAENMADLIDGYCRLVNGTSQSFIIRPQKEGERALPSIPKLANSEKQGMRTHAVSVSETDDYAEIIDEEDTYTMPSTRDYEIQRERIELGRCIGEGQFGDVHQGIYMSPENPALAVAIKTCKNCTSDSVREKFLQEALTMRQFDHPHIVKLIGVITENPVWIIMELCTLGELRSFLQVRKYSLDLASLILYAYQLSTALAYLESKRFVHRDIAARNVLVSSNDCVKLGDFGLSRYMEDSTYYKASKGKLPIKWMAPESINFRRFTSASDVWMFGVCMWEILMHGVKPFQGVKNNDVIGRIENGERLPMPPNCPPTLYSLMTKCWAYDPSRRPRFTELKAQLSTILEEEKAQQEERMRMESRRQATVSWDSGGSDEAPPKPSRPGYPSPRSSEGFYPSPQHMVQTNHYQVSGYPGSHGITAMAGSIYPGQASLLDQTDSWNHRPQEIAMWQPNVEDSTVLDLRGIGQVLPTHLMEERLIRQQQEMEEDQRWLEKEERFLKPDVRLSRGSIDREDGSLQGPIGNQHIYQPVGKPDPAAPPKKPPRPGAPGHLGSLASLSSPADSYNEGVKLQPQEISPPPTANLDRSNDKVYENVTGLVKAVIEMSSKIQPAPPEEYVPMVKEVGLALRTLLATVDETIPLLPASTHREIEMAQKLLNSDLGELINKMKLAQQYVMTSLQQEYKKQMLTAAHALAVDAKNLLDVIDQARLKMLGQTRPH

[4] = system: Fibrinogen (Alexa647-labelled); test: Alexa647-fibrinogen binding to printed small molecules – biochemical, small-molecule microarray, 635/667 nm fluorescence, artefact control for SMM control-protein annotation, profiling panel (AID 1131); conditions: fibrinogen-A647 binding fluorescence, higher = more signal;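 note: z-score merges 667 nm fluorescence with per-spot signal-to-noise over triplicate slides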
[5] = biological target: Follistatin (Homo sapiens) (UniProt P19883); test: FST protein binding to printed compounds – biochemical, small-molecule microarray, 635/667 nm fluorescence, primary screen (AID 1132); conditions: 635 nm fluorescence, higher = more signal
Chain of Follistatin (Homo sapiens) (P19883 whole entry, looked up): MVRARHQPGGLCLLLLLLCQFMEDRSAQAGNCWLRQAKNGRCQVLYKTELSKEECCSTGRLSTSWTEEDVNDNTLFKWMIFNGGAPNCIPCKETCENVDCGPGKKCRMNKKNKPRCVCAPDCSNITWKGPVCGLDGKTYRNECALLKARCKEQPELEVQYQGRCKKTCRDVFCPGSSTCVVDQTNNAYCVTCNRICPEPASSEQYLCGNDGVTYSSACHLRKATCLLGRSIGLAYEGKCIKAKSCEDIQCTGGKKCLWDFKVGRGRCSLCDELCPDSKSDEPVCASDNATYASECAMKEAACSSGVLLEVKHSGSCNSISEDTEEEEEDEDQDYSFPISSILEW

[6] = biological target: Fibroblast growth factor 2 (Homo sapiens) (UniProt P09038); test: basic fibroblast growth factor binding to printed compounds – biochemical, small-molecule microarray, 635/667 nm fluorescence, primary screen (AID 1133); conditions: FGF2, fluorescence 635/667, higher = more signal
Chain of Fibroblast growth factor 2 (Homo sapiens) (P09038 whole entry, looked up): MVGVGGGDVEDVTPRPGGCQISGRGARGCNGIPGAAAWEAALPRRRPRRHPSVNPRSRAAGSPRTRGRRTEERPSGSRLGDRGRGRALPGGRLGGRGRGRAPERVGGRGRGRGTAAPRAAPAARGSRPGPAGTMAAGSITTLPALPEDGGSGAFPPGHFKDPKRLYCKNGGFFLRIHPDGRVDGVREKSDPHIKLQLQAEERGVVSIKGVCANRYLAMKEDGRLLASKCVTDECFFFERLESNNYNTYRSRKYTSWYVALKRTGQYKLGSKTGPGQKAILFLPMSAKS

[7] = JC-1 mitochondrial potential readout, lung cancer cells – cell-based, A549, JC-1 fluorescence, basal, 24 h, 100 nL, profiling panel (AID 1138); conditions: higher = more signal;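 note: A549 lung adenocarcinoma cells under basal conditions with no added stimulus; test concentration not given here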
[8] = system: Lefty1; test: Lefty1 protein binding to printed compounds – biochemical, small-molecule microarray, 635/667 nm fluorescence, primary screen (AID 1139); conditions: fluorescence 635/667, higher = more signal
[9] = system: wheat germ agglutinin (Triticum aestivum), Alexa647-labelled; test: Alexa647-WGA lectin binding to printed small molecules – biochemical, small-molecule microarray, 635/667 nm fluorescence, artefact control for SMM control-protein annotation, profiling panel (AID 1140); conditions: WGA-A647 binding, 635 nm fluorescence, higher = more signal;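 note: score merges 667 nm feature emission with signal to noise over triplicate slides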
[10] = biological target: Luciferin 4-monooxygenase (Photinus pyralis) (UniProt P08659); test: inhibition of purified Photinus pyralis luciferase – biochemical, luminescence, purified enzyme, 2006 set, primary screen (AID 1141); conditions: purified firefly luciferase, SteadyGlo luminescence, 30 min; higher = more signal, called active from +8 up or from −8 down;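 note: cell-free assay with purified firefly luciferase at 100 ng per well in PBS; test concentration not given here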
Chain of Luciferin 4-monooxygenase (Photinus pyralis) (P08659 whole entry, looked up): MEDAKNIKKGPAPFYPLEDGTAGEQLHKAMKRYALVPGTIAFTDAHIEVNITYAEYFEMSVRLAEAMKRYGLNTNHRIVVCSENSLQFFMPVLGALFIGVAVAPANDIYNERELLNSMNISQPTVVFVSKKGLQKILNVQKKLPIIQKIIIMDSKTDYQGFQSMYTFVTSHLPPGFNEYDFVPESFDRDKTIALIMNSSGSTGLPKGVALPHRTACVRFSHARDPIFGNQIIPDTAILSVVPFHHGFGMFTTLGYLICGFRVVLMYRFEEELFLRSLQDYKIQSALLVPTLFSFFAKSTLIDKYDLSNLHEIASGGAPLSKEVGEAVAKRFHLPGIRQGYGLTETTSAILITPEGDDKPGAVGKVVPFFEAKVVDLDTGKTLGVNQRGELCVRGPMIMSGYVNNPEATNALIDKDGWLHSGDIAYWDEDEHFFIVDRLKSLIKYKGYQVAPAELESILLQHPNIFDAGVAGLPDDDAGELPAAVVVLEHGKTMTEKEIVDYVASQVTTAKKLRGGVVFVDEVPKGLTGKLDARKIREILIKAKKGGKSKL

[11] = system: Wnt5a (protein binding on small-molecule microarray); test: small molecules binding Wnt5a protein – biophysical, small-molecule microarray, 635/667 nm fluorescence, primary screen (AID 1142); conditions: 635 nm fluorescence, higher = more signal;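 note: fluorescence read at 667 nm with signal to noise per printed feature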
[12] = ATP-based viability of Huh7 replicon cells – cell-based, CellTiter-Glo luminescence, basal, 48 h, cytotoxicity control for HCV replication inhibitor project, primary screen (AID 1143); conditions: higher = more signal, called active from +8 up or from −8 down;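 note: Huh7 hepatoma cells carrying a hepatitis C replication reporter with no stimulus; test concentration not given here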
[13] = Pseudomonas biofilm growth suppression – PAO1 strain, BacTiter-Glo luminescence, LB-PBS, primary screen (AID 1144); conditions: P. aeruginosa PAO1 biofilm, 12 h, higher = more signal
[14] = basal CRE-LacZ reporter activity in PC12 – cell-based, unstimulated, primary screen (AID 1145); conditions: no forskolin, luminescence, 4.5 h, higher = more signal, called active from +8 up or from −8 down
[15] = forskolin-driven CRE-LacZ activity in PC12 – cell-based, CRE-LacZ reporter, forskolin-stimulated, primary screen (AID 1146); conditions: luminescence, 4.5 h, higher = more signal, called active from +8 up or from −8 down;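 note: PC12 cells with 6xCRE LacZ reporter stimulated by forskolin 10 µM; beta-galactosidase reporter signal reflecting CREB driven transcription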
[16] = biological target: Streptavidin (Streptomyces avidinii) (UniProt P22629); test: compounds binding control protein streptavidin – biophysical, small-molecule microarray, 635/667 nm fluorescence, artefact control for SMM compound annotation, primary screen (AID 1147); conditions: higher = more signal;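 note: signal reflects streptavidin binding to arrayed compounds as a control protein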
Chain of Streptavidin (Streptomyces avidinii) (P22629 whole entry, looked up): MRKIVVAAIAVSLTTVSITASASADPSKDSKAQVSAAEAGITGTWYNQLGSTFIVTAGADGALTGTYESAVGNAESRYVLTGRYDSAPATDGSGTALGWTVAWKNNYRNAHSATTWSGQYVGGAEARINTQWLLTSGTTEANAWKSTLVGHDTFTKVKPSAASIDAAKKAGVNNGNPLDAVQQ

[17] = probe aInhba binding on compound microarray – biochemical, small-molecule microarray, 635/667 nm fluorescence, primary screen (AID 1148); conditions: higher = more signal;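 note: score merges 667nm spot fluorescence with signal-to-noise for antibody binding to printed compounds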
[18] = biological target: Torsin-1A (Homo sapiens) (UniProt O14656); test: TOR1A wild-type binding on microarray – cell lysate, small-molecule microarray, lysate, 635/667 nm, primary screen (AID 1149); conditions: COS7 hTOR1A-WT lysate, 635 nm fluorescence, higher = more signal
Chain of Torsin-1A (Homo sapiens) (O14656 whole entry, looked up): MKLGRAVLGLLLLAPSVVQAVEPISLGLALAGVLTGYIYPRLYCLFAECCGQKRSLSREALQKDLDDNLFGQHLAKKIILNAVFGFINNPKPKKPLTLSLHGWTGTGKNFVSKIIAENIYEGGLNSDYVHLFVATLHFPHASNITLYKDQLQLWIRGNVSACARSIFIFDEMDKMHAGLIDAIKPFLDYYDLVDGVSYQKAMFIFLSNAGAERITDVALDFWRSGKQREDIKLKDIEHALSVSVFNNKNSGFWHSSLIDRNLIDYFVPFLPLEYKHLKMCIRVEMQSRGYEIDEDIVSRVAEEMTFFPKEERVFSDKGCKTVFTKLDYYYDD

[19] = biological target: Torsin-1A (Homo sapiens) (UniProt O14656); test: torsin A mutant lysate binding on microarrays – cell lysate, small-molecule microarray, COS7 lysate, 635/667 nm fluorescence, primary screen (AID 1150); conditions: COS7 hTOR1A mutant lysate, 635 nm fluorescence, higher = more signal;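 note: score pools 667 nm emission and signal to noise measuring lysate protein binding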
[20] = system: Sonic hedgehog protein (Shh); test: Sonic hedgehog microarray binding compounds – biochemical, small-molecule microarray, 635/667 nm fluorescence, primary screen (AID 1151); conditions: 635 nm fluorescence, higher = more signal;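 note: Shh protein binding to compounds spotted on small-molecule microarray slides; score combines spot fluorescence intensity with signal-to-noise across triplicate slides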

Structure (SMILES)	composite z-score [1]	composite z-score [2]	composite z-score [3]	composite z-score [4]	composite z-score [5]	composite z-score [6]	z-score [7]	composite z-score [8]	composite z-score [9]	z-score [10]	composite z-score [11]	z-score [12]	z-score [13]	z-score [14]	z-score [15]	composite z-score [16]	composite z-score [17]	composite z-score [18]	composite z-score [19]	composite z-score [20]
CC(C)(C)OC(=O)CC[C@@]1(C(=O)N2CCOCC2)N=C(c2ccc(OCCCO)cc2)O[C@@H]1c1ccccc1N=[N+]=[N-]	3.1	1.29	0.288	1.01	1.36	1.22	1.9	0.885	0.987	-10.6 (active)	1.23	-1.61 (inactive)	0.321 (inactive)	0.0686 (inactive)	-0.713 (inactive)	1.93	0.27	0.802	1.11	0.535
O=[N+]([O-])c1ccc(C[n+]2ccc(CCCO)cc2)o1	-0.0383	1.07	1.08	0.752	1.4	1.77	-0.506	0.73	0.226	-0.868 (inactive)	0.98	-1.22 (inactive)	0.0757 (inactive)	0.0026 (inactive)	0.619 (inactive)	1.15	0.189	0.153	0.263	1.06
COc1ccc([Si](C)(C)[C@H]2[C@H](CC(=O)N(CCO)Cc3ccccc3)O[C@@]3(C(=O)N(Cc4cccc(N5C(=O)c6cccc7cccc5c67)c4)c4ccccc43)[C@@H]2C)cc1	1.07	1.09	0.324	0.281	0.76	1.27	-0.203	0.834	0.862	-1.19 (inactive)	0.353	-4.87 (inactive)	-0.188 (inactive)	1.09 (inactive)	-1.14 (inactive)	0.544	-0.101	0.871	0.27	1.61
O=C(NCC(F)(F)F)[C@@H]1c2ccccc2C(=O)N(Cc2ccccc2)[C@H]1c1ccc(CO)cc1	1.52	-1.3	-0.813	-1.17	-1.25	-1.34	0.764	-1.57	-0.595	-0.363 (inactive)	-0.18	-0.223 (inactive)	-0.0791 (inactive)	-0.269 (inactive)	-0.461 (inactive)	-0.27	-0.214	0.111	0.0036	-0.911
Cc1ccc(S[C@]2(C(=O)NCCCN(C)C)CC(=O)N(Cc3ccccc3)[C@@H]2c2ccc(CO)cc2)cc1	-0.786	-0.335	-0.371	-0.865	0.0417	-0.734	0.803	-1.53	-0.0701	-1.1 (inactive)	-0.2	-0.533 (inactive)	0.294 (inactive)	-0.232 (inactive)	0.529 (inactive)	-0.689	-0.0494	-0.883	-0.623	-1.02
O=C(NCC(O)CO)[C@@]1(Cc2ccccc2)N=C(c2ccc(OCCCO)cc2)O[C@H]1c1ccccc1 (stereo not given in full)	3.21	1.2	0.0855	0.956	1.29	0.331	1.44	-0.836	0.922	-1.6 (inactive)	0.626	-2.66 (inactive)	-0.473 (inactive)	3.33 (inactive)	0.768 (inactive)	0.993	1.03	0.477	1.23	-0.959
C=CCN1C(=O)[C@]2(COC(c3ccc(OCCCO)cc3)=N2)Cc2ccccc21	3.08	1.15	0.0652	0.885	1.08	1.08	0.604	-0.14	-0.0492	-3.52 (inactive)	0.258	-3.34 (inactive)	-1.18 (inactive)	1.8 (inactive)	-1.3 (inactive)	-0.554	0.167	0.689	0.277	0.169
CCN(CC)c1ccc(N2CC=CC34O[C@@H]5/C=C\CCC(C)OC(=O)C5[C@H]3C(=O)N(CCCCCCO)[C@@H]4C2=O)cc1 (stereo not given in full)	0.0517	-0.089	-0.182	-1.59	-0.371	-0.361	0.905	-0.652	0.524	-1.59 (inactive)	-0.449	-0.406 (inactive)	0.398 (inactive)	0.886 (inactive)	0.57 (inactive)	-0.629	-0.359	0.84	0.0844	-0.166
C=CCC(OC(C)=O)[C@@H]1[C@@H](N(Cc2cc3ccccc3o2)C(=O)c2ccc(C)cc2)c2cc(OCCCO)ccc2N1C(=O)c1ccc(-c2ccccc2)cc1 (stereo not given in full)	-0.277	0.0357	0.13	0.122	0.714	-0.206	0.291	0.239	0.107	0.352 (inactive)	-0.221	-2.92 (inactive)	-2.16 (inactive)	2.76 (inactive)	-1.12 (inactive)	0.0073	0.295	0.308	-0.264	0.158
